# Data published in PubChem BioAssay (NCI).
# Values joined by “and” are separate entries in the source; they are usually repeats but may differ in a detail not shown here. Identical values can stand only once. About 79,000 compounds went through this panel and 15% of them were active in at least one assay; those are over-represented in the sample as a whole. Unmarked numbers belong to inactive results. Active and inactive are the calls of the source. Cut-off read from the data, not from the text of the source: active = growth inhibition above about 70%; inactive = the rest.
# Columns and labels:
# [1] = NCI Yeast Anticancer Drug Screen. Data for the rad50 strain (AID 155);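 note: 0% = growth of vehicle-only cultures of the same strain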; conditions: S. cerevisiae rad50 strain growth inhibition, hits give high values; at 50.0 µM unless noted
# Procedure, shortened: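 Genetically altered yeast (DNA repair pathway); compound treatment; growth inhibition vs vehicle ctrl.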
# [2] = NCI Yeast Anticancer Drug Screen. Data for the mec2-1 strain (AID 157); conditions: S. cerevisiae mec2-1 strain, hits give high values; at 50.0 µM unless noted
# Procedure, shortened: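 Compounds were applied to mec2-1 yeast cells. Their growth was then compared with that of vehicle-treated cultures to give growth inhibition.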
# [3] = NCI Yeast Anticancer Drug Screen. Data for the sgs1 mgt1 strain (AID 161);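 note: 0% = growth of cultures given vehicle only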; conditions: S. cerevisiae sgs1 mgt1 strain, hits give high values; at 50.0 µM unless noted
# Procedure, shortened: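 Compounds are added to genetically altered yeast, and growth is compared with cultures given vehicle alone to give percent inhibition.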
# [4] = NCI Yeast Anticancer Drug Screen. Data for the cln2 rad14 strain (AID 165);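 note: 0% = growth equal to vehicle treated cultures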; conditions: S. cerevisiae cln2 rad14 strain, hits give high values; at 50.0 µM unless noted
# Procedure, shortened: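 Strain: cln2 rad14 yeast, altered in cell cycle control and DNA damage repair. Read-out: growth inhibition vs vehicle.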
# [5] = NCI Yeast Anticancer Drug Screen. Data for the bub3 strain (AID 167); conditions: S. cerevisiae bub3 mutant strain, hits give high values; at 50.0 µM unless noted
# Procedure, shortened: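 Yeast carrying a defined mutation is treated with each compound, and growth is compared with that of vehicle-exposed cells to give inhibition.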
# [6] = NCI Yeast Anticancer Drug Screen. Data for the mlh1 rad18 strain (AID 175); conditions: S. cerevisiae mlh1 rad18 strain growth inhibition, hits give high values; at 50.0 µM unless noted
# Procedure, shortened: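 A repair-deficient yeast strain is exposed to test compound, and growth is scored relative to vehicle-treated controls.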
Compound,growth inhibition [1],growth inhibition [2],growth inhibition [3],growth inhibition [4],growth inhibition [5],growth inhibition [6]
O=C1OCC/C1=C\c1ccc2c(c1)OCO2,40.4%,-26.5%,20%,-2.85%,-10.2%,-2.4%
C#CC(C)(O)CCC(C)C (stereo not given),-10%,-16.1%,-3.3%,14.5%,10.8%,-16.9%
O=C(O)CCNCCC(=O)O,8.45%,-6.75%,3.6%,-25.5%,5.05%,9.7%
O=C(O)CCCl,-8.95% and -10.8%,7.65% and -16.2%,25.1% and -18.3%,-27.1% and -34.2%,-6.1% and -0.9%,29.3%
N#Cc1cccc2c1Nc1ccccc1S2,-9.75%,-21.8%,-10.7%,8.8%,5.9%,-19.9%
CCSC(=Nc1nc2ccc([N+](=O)[O-])cc2s1)SCC,43.5%,31.4%,33.5%,14.1%,25.5%,12.2%
COc1ccc(C(C)c2cc(N=NC(N)=O)c(OC)cc2O)cc1 (stereo not given),-2.7%,-3.6%,-4.1%,-4.25%,16.9%,12.7%
CN(C)Cc1cc(C(=O)/C=C/c2ccc(Cl)c(Cl)c2)cc(CN(C)C)c1O,-1.95%,-14.4%,6.3%,31.9%,2.15%,-3.3%
CCc1ccc(NC(=O)c2ccc(Cl)cc2Cl)cc1,4.9%,34.5%,7.7%,2.95%,11.8%,0.95%
CCCN=C(N)C(C)=O,5.85%,-4.9%,-11.1%,4.85%,15.2%,2.1%
COc1ccc(/C(=C(/c2ccc(OC)cc2)C2CC2)C2CC2)cc1,-5.3%,7.25%,11%,-14.8%,5.45%,10.6%
COc1cc2c(cc1OC)[C@H](c1cc(OC)c3c(c1)OCO3)[C@H]1C(=O)OCC1C2 (stereo not given in full),11.4%,-0.1%,0.2%,4.85%,30.6%,15.4%
COC(=O)CSc1cc(Cl)c(C)cc1S(=O)(=O)Nc1n[nH]c(N)n1,-14.2%,-7.5%,-11%,-6.65%,-9.75%,10.2%
CCCCCOC1OC(=O)C(Cl)=C1Cl (stereo not given),65.3%,36.7%,63.2%,61.7%,54.8%,44%
C=CCCn1nc(-c2ccccc2)oc1=O,-8.35%,-28.5%,-19.2%,-2.75%,-26.9%,6.1%
O=C(NC12CC3CC(CC(C3)C1)C2)C(=O)c1c[nH]c2ccc([N+](=O)[O-])cc12,-17.4%,-25.1%,-50.6%,-9.85%,-15.1%,-31.9%
Cc1cccc(C(=O)NNC(=O)C(=O)NNC(=O)c2cccc(C)c2)c1,3.6%,43.6%,-3.1%,-0.05%,24.6%,26.9%
COc1cc(CNc2nc3ccc(C(F)(F)F)cc3nc2-c2ccccc2)cc(OC)c1OC,-14.3%,-3.05%,-28.4%,-10.2%,2.25%,-4.55%
CCCCC(Sc1nn(C2OC(COC(=O)c3ccccc3)C(OC(=O)c3ccccc3)C2OC(=O)c2ccccc2)c(=O)[nH]c1=O)C(=O)OCC (stereo not given),-1.45%,-10.6%,-21.4%,-33.4%,-4.7%,7.45%
CN(CCO)c1ccccc1,-12.3%,-14.8%,-40.4%,-17.9%,-48.4%,-8%

Compound,growth inhibition [1],growth inhibition [2],growth inhibition [3],growth inhibition [4],growth inhibition [5],growth inhibition [6]
Cc1cc(S(=O)(=O)Nc2n[nH]c(N)n2)c(S)cc1Cl,11.4%,7.45%,-6.65%,-4.6%,1.1%,12.8%
Cc1ccc(S(=O)(=O)NN=C2C3C=CC2CC3)cc1,11.8%,-2.3%,2.55%,6.25%,2.7%,4.75%
CC(C)OC(=S)SC1CCCCC1=O (stereo not given),-0.45%,-8.1%,-4.35%,-66.2%,-6.2%,-8.25%
O=C1c2ccccc2CC(c2ccccc2)N1c1ccccc1 (stereo not given),51.1%,0.4%,31.4%,-22.4%,3.55%,32.1%
CC(=O)N(C(C)=O)c1c(N)n(C)c(=O)[nH]c1=O,12.7%,-4.85%,6.6%,14.3%,2.75%,8.5%
CC(C)CC(C)COC(=O)c1c(Cl)c(Cl)c(Cl)c(Cl)c1C(=O)O (stereo not given),66.6%,62.6%,77.9% (active),63.4%,72.8% (active),77.3% (active)
CN1C2=NCCN2C(=O)c2cc(Cl)ccc21,1.05%,-21.9%,15.6%,8.65%,13.7%,9.9%
O=c1[nH]nc(Cc2ccccc2)n1CCO,13.2%,2.65%,18.1%,1.3%,8.9%,-43.4%
Cc1c2ccccc2nc(CS(C)(=O)=O)[n+]1[O-],-16.9%,-1.8%,-4.75%,-51.6%,-16.7%,-5.5%
CCOC(=O)C(CCc1ccccc1)(NC(C)=O)C(=O)OCC,10.4%,-7.8%,12.3%,-4.65%,14.3%,-10%
CCOC(=O)C(Cc1c[nH]c2c(N(CCO)CCO)cccc12)(NC(C)=O)C(=O)OCC,-0.45%,-17.2%,16%,21.7%,-5.55%,9.95%
Cc1cc(Cl)c(OCC(=O)O)cc1C,-8.2%,-9.45%,-9.25%,-8.3%,-14.6%,-1.9%
NC(Cc1c[nH]c2ccccc12)C(=O)O (stereo not given),4.2% and -1.1%,-7.9% and -8.7%,-13.2% and 6.55%,3% and -1.25%,-28.4% and -2.7%,2.65% and -16.2%
CCn1c2ccccc2c2cc(N=Nc3ccc4c(c3)c3ccccc3n4CC)ccc21,44.5%,14.7%,19.9%,41.2%,45.2%,35.5%
Cc1c(Cl)cc(Cl)c2c1C(=O)CC(C)O2 (stereo not given),20.4%,7.4%,-0.4%,-17.2%,-14.5%,18.8%
NC(=S)Nc1ccc(Br)cc1,-0.85%,23.6%,25.5%,34.8%,-4.05%,7.6%
O=C(N=C(Oc1ccccc1)Oc1ccccc1)N=C(Oc1ccccc1)Oc1ccccc1,19.9%,9.15%,8.4%,20.3%,9.15%,36%
CCCCCc1cc[n+](CC(=O)c2ccc(F)cc2)cc1,-6.55%,13.6%,23.1%,-35.6%,45.6%,13.5%
Nc1nc(-c2ccc(Cl)cc2)cc(-c2cc(-c3ccc(Cl)cc3)nc(N)n2)n1,6.7%,-12.9%,-8.15%,-16%,-11.2%,25.4%
Cc1nc(Nc2ccc(Cl)cc2)c2cnn(-c3ccc(Cl)cc3)c2n1,-1.9%,-2.25%,-7.95%,-41%,-2.3%,-5.05%
